# Results published in article PMC4336329 (PLoS ONE, 2015).
# Out of some 310,000 compounds screened, about 14,000 (4.5%) showed an effect of 50% or more. The effect is printed as a negative number. Shown is part of a subset that was picked to be rich in strong results.
# Target: human ether-à-go-go-related gene (hERG) potassium channel (human, UniProt Q12809)
# Assay: primary screen, population patch clamp on CHO cells stably expressing hERG; higher = less effect of the substance
# 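Further: peak tail current of the secondary pulse compared with the same well before compound.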
# Sequence of human ether-à-go-go-related gene (hERG) potassium channel (Q12809 whole entry, looked up): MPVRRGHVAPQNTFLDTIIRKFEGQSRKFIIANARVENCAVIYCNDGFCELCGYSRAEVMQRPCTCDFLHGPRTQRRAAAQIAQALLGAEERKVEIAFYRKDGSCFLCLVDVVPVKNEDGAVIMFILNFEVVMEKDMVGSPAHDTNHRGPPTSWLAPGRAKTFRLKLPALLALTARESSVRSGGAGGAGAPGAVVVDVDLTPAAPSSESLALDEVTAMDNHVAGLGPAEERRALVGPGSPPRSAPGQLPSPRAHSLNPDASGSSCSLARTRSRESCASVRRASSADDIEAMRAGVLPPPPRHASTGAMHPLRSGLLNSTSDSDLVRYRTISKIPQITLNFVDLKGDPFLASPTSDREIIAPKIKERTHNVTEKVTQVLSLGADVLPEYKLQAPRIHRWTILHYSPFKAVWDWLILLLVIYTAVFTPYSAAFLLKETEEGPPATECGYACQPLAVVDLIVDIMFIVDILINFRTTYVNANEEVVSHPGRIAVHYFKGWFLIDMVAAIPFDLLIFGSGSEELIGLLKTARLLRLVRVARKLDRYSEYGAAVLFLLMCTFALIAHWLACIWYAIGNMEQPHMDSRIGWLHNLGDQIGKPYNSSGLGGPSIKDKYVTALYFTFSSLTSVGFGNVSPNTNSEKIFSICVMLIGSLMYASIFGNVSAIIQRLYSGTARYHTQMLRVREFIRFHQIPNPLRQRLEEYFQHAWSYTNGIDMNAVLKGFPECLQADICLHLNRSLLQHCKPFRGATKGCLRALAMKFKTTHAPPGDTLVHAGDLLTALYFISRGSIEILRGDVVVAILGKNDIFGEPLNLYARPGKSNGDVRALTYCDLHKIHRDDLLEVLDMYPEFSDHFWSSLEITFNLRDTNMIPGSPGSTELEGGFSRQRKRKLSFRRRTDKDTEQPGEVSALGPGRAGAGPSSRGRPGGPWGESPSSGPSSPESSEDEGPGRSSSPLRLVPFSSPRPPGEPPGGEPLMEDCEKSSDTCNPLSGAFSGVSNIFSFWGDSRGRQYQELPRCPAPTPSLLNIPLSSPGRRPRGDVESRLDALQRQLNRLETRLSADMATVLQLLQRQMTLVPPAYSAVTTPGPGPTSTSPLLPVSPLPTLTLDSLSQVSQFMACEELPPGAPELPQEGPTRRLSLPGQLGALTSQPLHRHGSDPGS
row,SMILES,"hERG current change (%, negative = inhibition) at 10uM [%]"
1,COc1ccc(C)cc1NC(=O)c1cc(S(=O)(=O)N2CCCCC2)ccc1N1CCOCC1,-39.2
2,COc1ccc(CN2CCCN(C)CC2)c(OC)c1C,11.1
3,COc1ccc(C(=O)C2CCCN(C(=O)Cn3cncn3)C2)cc1OC (stereo not shown),21.6
4,O=C(NCc1ccco1)c1cc(-c2cccnc2)nc2ccc(Cl)cc12,-36.3
5,Cc1cccc(CC(=O)Nc2c3c(nn2-c2cccc(Cl)c2)CS(=O)C3)c1 (stereo not shown),6.32
6,CCOc1ccc(CC(=O)Nc2ccc(S(=O)(=O)N3CCCC3)cc2)cc1,10.4
7,COc1ccc(OCC(=O)Nc2ccc(S(=O)(=O)N3CCCCC3)cc2)cc1,-20.2
8,CCC(C(=O)Nc1ccccc1)c1ccccc1 (stereo not shown),7.86
9,COc1ccc(CCC(=O)OC(C)C(=O)c2ccc(C)cc2)cc1 (stereo not shown),0.769
10,COc1ccc(NC(=S)N(CCCN2CCCCC2)Cc2cccs2)cc1,-61
11,CCOc1ccccc1N1CC(C(=O)Nc2cc(Cl)ccc2-n2cncn2)CC1=O (stereo not shown),-10.3
12,CCOc1ccc(C2C(C#N)=C(N)SC(N)=C2C#N)cc1OCC,13.5
13,CCN(CC)CCCNC(=O)c1c(O)c2cc(F)cc3c2n(c1=O)C(C)CC3.Cl (stereo not shown),-50.5
14,COc1ccc(C(CNC(=O)c2[nH]c(C)c(C(C)=O)c2C)N2CCOCC2)cc1 (stereo not shown),-4.61
15,COc1cc(NC(=O)C23CC4CC(C2)CC(n2cnc([N+](=O)[O-])n2)(C4)C3)cc(OC)c1,-66.7
16,O=C(Cc1ccc(F)cc1)N1CCC(CC2CC(c3ccc(Cl)cc3)=NO2)(C(=O)NCC2CCCCC2)CC1 (stereo not shown),-72.3
17,COc1ccc(S(=O)(=O)CCC(=O)N2CCN(c3ccc(F)cc3)CC2)cc1,-59.7
18,Cc1ccc(NC(=O)C2OCCc3ccccc32)cc1C (stereo not shown),-3.78
19,CCN(CC)CCCNC(=O)c1csc(Nc2cccc3ccccc23)n1,-71.6
20,Nc1ccc2oc3ccc(N)cc3c(=O)c2c1,13.8
21,O=C(CSc1nc2ccccc2[nH]1)Nc1ccc(N2CCOCC2)cc1,8.65
22,Cc1cc(C(=O)C(=O)O)c(C)n1-c1ccc(Cl)cc1,-43.4
23,N/C(=N\OC(=O)c1ccc2ccccc2c1)c1ccccn1,28.3
24,Cc1cc2nc(C)n(CCCN)c2cc1C.Cl,-0.0557

row,SMILES,"hERG current change (%, negative = inhibition) at 10uM [%]"
1,CCC(C)N1C(=O)CCC1C(=O)N1CCN(c2ccc(F)cc2)CC1 (stereo not shown),-28.3
2,O=C1CC(Sc2nnc(-c3ccccc3)o2)C(=O)N1c1ccccc1 (stereo not shown),3.12
3,CSc1nc(Cc2ccccc2)nc2ccccc12,22.9
4,CCOc1cccc(CN2CCCC(N3CCc4ccccc4C3)C2)c1O (stereo not shown),-52.9
5,COc1ccc(C(CNC(=O)Nc2ccccc2)N2CCN(C)CC2)cc1 (stereo not shown),-12.8
6,COc1ccc(C(=O)N/C(=C\c2ccc3c(c2)OCO3)C(=O)Nc2ccc(C(=O)O)cc2)cc1,17.8
7,CN1CCN(C(=O)/C=C/c2cccc(Cl)c2)CC1,-6.45
8,COc1ccc(-c2oc3cccnc3c2C#CCO)cc1,9.84
9,CSc1ccc(CC(=O)N2CCC(n3nccc3NC(=O)C3CC3)CC2)cc1,-8.47
10,CC(=O)c1ccc(N2CCN(C(=O)COc3ccc4c(c3)CCC4)CC2)cc1,-34
11,Cc1ccc(S(=O)(=O)Cn2nnnc2C(c2ccc(F)cc2)N2CCC(C(N)=O)CC2)cc1 (stereo not shown),-44.1
12,CCN1CCCC1CNCc1cc(OC)c(OC)c(OC)c1.Cl (stereo not shown),1.63
13,O=C(CN1CCN(c2cccc(C(F)(F)F)c2)CC1)N(C1CC1)C1CCS(=O)(=O)C1 (stereo not shown),-29.2
14,CCOC(=O)C1CCCN(Cc2c(C(=O)N3CCOCC3)nc3ccccn23)C1 (stereo not shown),8.12
15,CC1CC(C)CN(C(=O)c2nn(C)c3c2CS(=O)(=O)c2ccccc2-3)C1 (stereo not shown),-12.7
16,CCN1CCN(c2ccc([N+](=O)[O-])c(Sc3nc4ccccc4[nH]3)c2)CC1,-60.4
17,O=[N+]([O-])c1ccc(Sc2ccccn2)nc1,10.8
18,Cc1oc(-c2ccc(Cl)cc2)nc1CN1CCC(C(=O)N2CCc3ccccc3C2)CC1,-74
19,COc1ccc(CCNC(=O)COC(=O)c2cc(=O)c3ccccc3o2)cc1,-1.09
20,N#Cc1ccc(C(=O)N2CCN(S(=O)(=O)c3ccc(Cl)s3)CC2)cc1,-49.9
21,Cc1cc(C(=O)NNc2cc(Cl)ccc2Cl)no1,6.55
22,COc1ccc(/C=N/n2c(=O)[nH]c3c([nH]c4ccc(F)cc43)c2=O)cc1CN1CCCCC1,-19.1
23,CCOC(=O)c1c(NC(=O)Cc2ccccc2)sc2c1CCN(CC)C2.Cl,-65.3
24,Cc1c(CC(=O)N2CCN(C(=O)C3COc4ccccc4O3)CC2)c(=O)oc2c(C)c(O)ccc12 (stereo not shown),-20

row,SMILES,"hERG current change (%, negative = inhibition) at 10uM [%]"
1,CC(=O)N1C2CCCCC2S[C@H]2CCCCC21 (stereo partly shown),18.9
2,CNC(=S)N(CCc1c(C)[nH]c2ccc(OC)cc12)Cc1cccnc1,9.25
3,COc1ccc(CCn2c(=N)c(C(=O)NC3CCCC3)cc3c(=O)n4cccc(C)c4nc32)cc1,-77.8
4,CC1(C)CC(=O)C(C=NCCN2CCN(C(=S)Nc3ccccc3)CC2)=C(O)C1,-11.3
5,Cc1ccc(-c2cc[n+](Cc3ccccc3)cc2)cc1.[Cl-],-5.47
6,COc1ccc(/C=C/C(=O)c2ccc(O)cc2)cc1CN1CCOCC1,-11.3
7,O=[N+]([O-])c1ccc(C[n+]2c(-c3ccccc3)cc(-c3ccccc3)cc2-c2ccccc2)cc1.[O-][Cl+3]([O-])([O-])[O-],-25.8
8,CN1CCN(C(=O)C2=C[C@@H](c3ccc(C(F)(F)F)cc3)C[C@@H](OCc3ccc(CO)cc3)O2)CC1,-52.6
9,C[C@H](N)c1nnc(SCC(=O)c2ccc(Cl)cc2)o1,-6.79
10,Cc1nc(C)c(C(=O)N2CCCC(C(=O)c3ccc(Cl)cc3C)C2)s1 (stereo not shown),-23
11,CCCCNC(=O)COC(=O)c1ccc(F)cc1Cl,-10.8
12,COc1ccc2cc(CN(CC3CCCO3)S(=O)(=O)c3ccc(C(C)=O)cc3)c(=O)[nH]c2c1 (stereo not shown),-11.4
13,COc1ccc(OC)c(CNc2ccc(F)c(Cl)c2)c1,2.7
14,S=c1[nH]nc(COc2ccccc2)n1/N=C/C=C/c1ccco1,3.42
15,CCC(CC)COC(=O)C(C#N)c1nc2ccccc2nc1N1CCN(CC)CC1 (stereo not shown),-72.7
16,O=C(CN1C(=O)NC2(CCCCCCC2)C1=O)NCc1cccs1,7.8
17,Cc1cc(=O)[nH]c(SCC(=O)N2CCCC(C)C2)n1 (stereo not shown),11.3
18,Cc1cc2nnc(SC3CCCCN(C(=O)c4ccc(F)cc4)C3=O)n2c2ccccc12 (stereo not shown),-13.2
19,CN(Cc1nc2ccccc2n1C)S(=O)(=O)c1ccc(Cl)cc1,3.21
20,COc1cccc2nc3cc(C)c(C)cc3nc12,-7.73
21,O=C(NC1CC2CCCC(C1)N2Cc1ccccc1)C1CCCCC1 (stereo not shown),-25.2
22,CCCCn1c(N)c(N(CCC(C)C)C(=O)c2ccc([N+](=O)[O-])s2)c(=O)[nH]c1=O,-51.1
23,CC(=O)c1ccc(Nc2cc(C)nc3c(C)cccc23)cc1,-36.2
24,Cc1ccc(N(Cc2ccccc2)C(=O)c2cccc(S(=O)(=O)N3CC(C)OC(C)C3)c2)cc1 (stereo not shown),-7.01

row,SMILES,"hERG current change (%, negative = inhibition) at 10uM [%]"
1,Fc1ccc(CN2CCN(c3ccc(Cl)cc3)CC2)cc1,-13.6
2,CCOc1ccc(NC(=S)NCCCc2ccccc2)cc1,-12.4
3,c1nc(NC2CCCCC2)c2[nH]cnc2n1,-3.86
4,CN(C)CCNc1nc(-c2ccco2)c2c(c1C#N)CC(C)(C)OC2,-55.7
5,Cc1ccn(CCNC(=O)C2CCC(=O)N(CCc3ccc(Cl)cc3)C2)n1 (stereo not shown),-55.3
6,O=C(O)CSc1ncnc2sc(-c3ccccc3)cc12,23.6
7,CCOC(=O)N1CCC(NC(=O)c2cn(-c3ccc(OC)cc3)c(=O)c3ccccc23)CC1,-6.75
8,CN(c1ccccc1)S(=O)(=O)c1ccc(Cl)nc1,10.8
9,CC(CC(=O)Nc1cccc(Cl)c1)c1ccccc1 (stereo not shown),-6.32
10,CCn1cc([N+](=O)[O-])c(C(=O)N2N=C(c3ccc4ccccc4c3)CC2c2ccccc2O)n1 (stereo not shown),3.19
11,CCCOc1ccc(C2/C(=C(/O)c3ccccc3)C(=O)C(=O)N2CCCN(C)C)cc1OC (stereo not shown),5.35
12,CCCCOC(=O)Cn1c(=N)n(CCN(CC)CC)c2ccccc21,-52.3
13,Cc1nn(CC(=O)N2CCN(Cc3ccccc3)CC2)c(=O)c2ccccc12,-2.85
14,CCOC(=O)C1CCN(C2CCN(C(=O)c3oc4c(C)c(C)ccc4c3C)CC2)CC1,-69.3
15,COCCN=C1Sc2nc3c(C)cccc3cc2CN1Cc1ccco1,8.49
16,N#Cc1ccc(OCC(=O)OCC(=O)Nc2ccc(N3CCOCC3)cc2)cc1,-15.3
17,C=CCOc1ccc(CN(C)CC(O)COc2ccc(CCC(C)=O)cc2)cc1 (stereo not shown),-63.6
18,COc1ccc(OC(=O)c2cccc([N+](=O)[O-])c2)c(C(=O)/C=C/c2cccs2)c1,3.99
19,CCN(CC(=O)NCc1cccs1)C(=O)/C=C/c1ccc(Cl)c(Cl)c1,-41.1
20,COC(=O)c1ccc(NC(=O)N2CCC(O)(c3cccnc3)CC2)cc1,9.11
21,O=c1c2ccccc2nc(/C=C/c2ccco2)n1-c1ccccc1O,-13.3
22,Cc1[nH]n(-c2cccc(Cl)c2)c(=O)c1-c1ccccc1,17.1
